This note sets out measurements from PubChem BioAssay AID1259416 (Broad Institute, 2018).

“And” between values parts separate entries of the source, which are not always exact repeats. Equal values may be shown once. The whole screen tested about 69,000 compounds, of which about 2,600 (3.8%) were called active. Rule as the data show it: active = activity change below about -70% (passing the limit was not always enough); inconclusive = no clear call, values can overlap the other calls. Shown is part of a subset that was picked to be rich in actives. Where a structure was tested more than once in an assay, its records may differ in their call.

The assay in a line: inhibitors of Toxoplasma growth in IFN-γ-primed hosts – cell-based, primary screen (AID 1259416).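 Also: host cells are HeLa cells infected with Toxoplasma gondii.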 The settings on record: Toxoplasma gondii growth in IFN-gamma-treated host cells; stronger effect = lower value; concentration not given here.
Regarding `CN1CCN([C@H]2CN(Cc3ncc[nH]3)C[C@@H]2O)CC1`, the activity change, negative = inhibition was 28% (inactive).

For the molecule `COCCN(Cc1cccs1)C(=O)c1ccncc1Cl`, the activity change, negative = inhibition was 3.28% (inactive).

For the molecule `COc1cc(CN(C)Cc2ncccc2C)cc(OC)c1`, the activity change, negative = inhibition is -4.74% (inactive).

Consider `COCCN1CCO[C@@H]2CN(Cc3ccccc3F)C[C@@H]2C1`, for which the activity change, negative = inhibition was -4.47% (inactive).

For the molecule `Cc1cc(C)c(/C=C2\C(=O)Nc3ccccc32)[nH]1`, the activity change, negative = inhibition is 22% (inactive) and -75.5% (active).

For `CN(C)C(=O)N1CCc2ncnc(C3CCOC3)c2CC1` (centres undefined), the activity change, negative = inhibition was 1.98% (inactive).

As for `COc1ccc(OC)c(C(=O)c2ccc(Cl)cc2)c1`, the activity change, negative = inhibition was 36.6% (inactive).

Take `Cc1nn(-c2ccccc2)c(C)c1-c1ccnc(NCc2cnc3ccccn23)n1`: the activity change, negative = inhibition is -82.8% (active).

Regarding `Cc1cccc(CNC(=O)c2nc(Nc3cccc(C)c3)c3ccccc3n2)c1`, the activity change, negative = inhibition is -89.5% (active).

On to `O=C(Oc1ccc(Cl)cc1)c1snnc1-c1ccccc1`, for which the activity change, negative = inhibition is -78% (active).

With `CC(NC(=O)CCc1c[nH]c2ccccc12)c1cn2ncsc2n1` (centres undefined), the activity change, negative = inhibition was 23.4% (inactive).

As to `Cc1cc(Nc2cc(CN3CCOCC3)c3nc(C)c(Cc4ccc(Cl)cc4F)n3n2)n[nH]1`, the activity change, negative = inhibition was -78.1% (active).

Consider `CC(=O)c1c(C)nn(CCC(=O)N2CCC(c3ccccc3C(=O)O)C2)c1C` (centres undefined), for which the activity change, negative = inhibition was 2.53% (inactive).

Turning to `O=C(c1nc2sccn2c1CN1CCC(c2ccccc2Cl)C1)N1CCCCC1` (centres undefined), the activity change, negative = inhibition was 1.45% (inactive).

For the molecule `C[C@@H]1CN([C@@H](C)CO)S(=O)(=O)c2ccc(C#Cc3cccc(F)c3)cc2O[C@H]1CN(C)S(=O)(=O)c1cn(C)cn1`, the activity change, negative = inhibition was -31.1% (inactive).

Consider `COc1ccc2c3c(n(C)c2c1)[C@H](CO)N(C(=O)Nc1cccc(F)c1)CC31CN(Cc2nccs2)C1`, for which the activity change, negative = inhibition is -24.3% (inactive).

For the molecule `COc1ccc(-c2nc(C)c(CCNC(=O)C(=O)Nc3cccc(OC)c3)s2)cc1`, the activity change, negative = inhibition was 487% (inactive).

For the molecule `Cc1nc(OCC(=O)Nc2cccc(Cl)c2)c2ccccc2n1`, the activity change, negative = inhibition is -0.194% (inactive).

Take `Cc1ncc(C(=O)O)c(-c2ccccc2)n1`: the activity change, negative = inhibition was 0.375% (inactive).

Consider `CC(=O)Nc1ccccc1OC(=O)N1CCOCC1`, for which the activity change, negative = inhibition is 0.117% (inactive).

Consider `CCOCC1CN(Cc2ccc3c(c2)OCO3)Cc2cncn2C1` (centres undefined), for which the activity change, negative = inhibition is -0.275% (inactive).

In the case of `C=CCN(Cc1ccc(C)s1)C(=O)c1ccc(-c2nnn(C)n2)cc1`, the activity change, negative = inhibition was -2.73% (inactive).

In the case of `CN1CC[C@H](c2c(O)cc(O)c3c(=O)cc(-c4ccccc4Cl)oc23)[C@H](O)C1`, the activity change, negative = inhibition is -76.7% (active).

As to `O=C(C1CCCCC1)N1CCC2(CC1)Nc1ccc(Cl)cc1-n1cccc12`, the activity change, negative = inhibition was -85.4% (active).

With `Cc1ccc(C(=O)Nc2ccc(-c3nc(-c4ccc(C)cc4)co3)cc2)cc1`, the activity change, negative = inhibition was 42.6% (inactive).

`C/C=C/c1ccccc1[C@@H]1[C@@H](CO)N(C(=O)CN2CCOCC2)[C@H]1C#N`: the activity change, negative = inhibition was 18.7% (inactive).

Consider `CN(CCCc1ccccc1)C(=O)c1cc(CN2CCC(O)CC2)on1`, for which the activity change, negative = inhibition was 6.96% (inactive).

Take `CCCN(CCC)C(=O)NCCCCCCNC(=O)N(CCC)CCC`: the activity change, negative = inhibition was -0.334% (inactive).

Regarding `CN(C)c1nc2c(c(=O)[nH]1)CCN(C(=O)C1(c3ccc(Cl)cc3)CCC1)C2`, the activity change, negative = inhibition is -11.9% (inactive).

On to `O=C(O)CCC(=O)N1CC2CCC(C1)N2C(=O)c1ccco1`, for which the activity change, negative = inhibition is 61.2% (inactive).

With `O=C(Nc1ccccc1Oc1ccc(F)cc1)C1CC(=O)N(Cc2cccnc2)C1` (centres undefined), the activity change, negative = inhibition is 18.8% (inactive).

On to `COc1ccc2c3c(n(C)c2c1)[C@@H](CO)N(C)CC31CN(S(=O)(=O)c2cccs2)C1`, for which the activity change, negative = inhibition is 36% (inactive).

As for `COc1cccc(-n2c(=O)c(C(=O)Nc3ccccc3F)c(O)c3cccnc32)c1`, the activity change, negative = inhibition was 40% (inactive).

Turning to `Cc1cc(C)cc(C(=O)Nc2ccc(-c3nc(Cn4cc(C)cn4)c(C)o3)cc2)c1`, the activity change, negative = inhibition is 2.92% (inactive).

Take `C[C@H]1CN([C@@H](C)CO)C(=O)c2cccc(NC(=O)C3CCOCC3)c2O[C@@H]1CN(C)C(=O)Nc1cccc2ccccc12`: the activity change, negative = inhibition was 5.47% (inactive).

For `COCCC(=O)c1cc2c(s1)CCN2c1ccc(C)nn1`, the activity change, negative = inhibition was 59.6% (inactive).

For the molecule `COCCn1cc(-c2nc(C(=O)NCCc3cccnc3)c3ccccn23)nc1C`, the activity change, negative = inhibition is -8.4% (inactive).

Consider `CO[C@@H]1CN(C)C(=O)c2cc(NC(C)=O)ccc2OC[C@H](C)N(C(=O)Cc2ccccn2)C[C@@H]1C`, for which the activity change, negative = inhibition is 163% (inactive).

With `Cc1cccnc1N1C[C@H]2CN(c3cnn(C)c3)C(=O)[C@@H]2C1`, the activity change, negative = inhibition was -73.4% (active).

Turning to `CCS(=O)(=O)N1CCC2(CC1)Nc1ccc(C)c(C)c1-n1cccc12`, the activity change, negative = inhibition was 28% (inactive).

With `C[C@@H]1CCCCO[C@H](CN(C)C(=O)Nc2ccccc2)[C@H](C)CN([C@H](C)CO)C(=O)c2cc(NC(=O)Nc3ccccc3)ccc2O1`, the activity change, negative = inhibition is 72.5% (inactive).

With `COCCn1nnnc1CN(Cc1ccccc1)Cc1cc2ccc(C)c(C)c2[nH]c1=O`, the activity change, negative = inhibition is -81.4% (active).

`O=C(Cn1c(=O)cc(C(=O)N2CCCCC2)c2ccccc21)NC1CCCC1`: the activity change, negative = inhibition was 11.6% (inactive).

In the case of `COc1ccc(-c2[nH]ncc2CNC(=O)Cc2cccnc2)cc1`, the activity change, negative = inhibition is -20.6% (inactive).

As for `CN1CCC(NCCN(C)S(C)(=O)=O)CC1`, the activity change, negative = inhibition is 12.1% (inactive).

For the molecule `CN(C)c1ncnc2c1CCN(C(=O)c1ccnnc1)CC2`, the activity change, negative = inhibition was -0.9% (inactive).

`Cc1ccc2c(c1)C1CN(C)CCC1N2S(=O)(=O)c1ccc(Oc2ccc([N+](=O)[O-])cc2)cc1` (centres undefined): the activity change, negative = inhibition is -88.8% (active).

In the case of `CC1CCN(c2ncnc3c2cnn3CC(=O)Nc2cc(F)cc(F)c2)CC1`, the activity change, negative = inhibition is -68.2% (inactive).

As for `O=C(CN1CCCC1=O)N1CCCC2(C=Cc3ccccc3O2)CC1` (centres undefined), the activity change, negative = inhibition is -13.8% (inactive).

As to `CCCNc1ncc(-c2nccn2CC2CCOCC2)cn1`, the activity change, negative = inhibition is 0.573% (inactive).

As for `COc1ncccc1CN1CCc2[nH]cnc2C1Cc1ccccc1` (centres undefined), the activity change, negative = inhibition was -52.3% (inactive).

For `C=CCOCC1c2c(ncn2C(C)C)CCN1C(=O)CC` (centres undefined), the activity change, negative = inhibition is -6.91% (inactive).

As for `COC(C)c1nncn1-c1cccc2ccccc12` (centres undefined), the activity change, negative = inhibition was -48.2% (inactive).

With `CC(C)Cn1ncc2c1NC(=O)CC2c1csc(-c2ccccc2)n1` (centres undefined), the activity change, negative = inhibition is -98.9% (active).

Regarding `CCC(c1ccccn1)N(C)C1CCNCC1` (centres undefined), the activity change, negative = inhibition was 16.8% (inactive).

For `CN(C)S(=O)(=O)c1ccc2c(c1)cc(C(=O)NCCC1=CCCCC1)n2Cc1ccncc1`, the activity change, negative = inhibition is -54.8% (inactive).

As for `Cc1nn(C)c(C)c1CCC(=O)NCc1ccccc1-n1ccnc1C`, the activity change, negative = inhibition is -6.3% (inactive).

Take `Cc1csc(CCCNc2cc(N(C)C)ncn2)n1`: the activity change, negative = inhibition is -14.5% (inactive).

As for `CO[C@@H]1CCN(C(=O)c2ccnn2C)[C@H]2CN(CC3CC3)C[C@@H]12`, the activity change, negative = inhibition was 33.7% (inactive).

In the case of `O=C(Nc1ccccc1N1CCOCC1)NC1CCN(C(=O)OCc2ccccc2)CC1`, the activity change, negative = inhibition is -86.9% (active).

Consider `Cc1c(C(=O)N2CCC3(CC2)CC(O)(c2nccs2)CO3)oc2ccccc12` (centres undefined), for which the activity change, negative = inhibition was -14.2% (inactive).

In the case of `COc1ccc(OC)c(NC(=O)N2CCc3nc(-c4ccc(C)cc4)sc3C2)c1`, the activity change, negative = inhibition is -112% (active).

In the case of `Cc1cc(S(=O)(=O)NCc2ccc3c(c2)OCO3)ccc1-n1cnnn1`, the activity change, negative = inhibition is -7.98% (inactive).

`CSc1nn2c(C)cc(C)nc2c1C#N`: the activity change, negative = inhibition was 44.4% (inactive).
